Experimental data taken from PubChem BioAssay AID2685 (National Center for Advancing Translational Sciences (NCATS), 2010).
About 2,100 (0.66%) of roughly 320,000 compounds were called active. Not shown: some 53% with an inconclusive outcome. This is one part of a sample in which actives are shown more often than they occur. The call rests on the fitted dose curve; in most records, active means well fitted inhibition curve with a large enough effect in the signal ratio, with a control signal flat (not every such curve was filed as active); inconclusive means small, poorly fitted or top-dose-only effect, or effect the other way, or a change in a side signal; inactive means flat fitted curve, though single readings scatter; the % refers to the signal ratio.

assay: qHTS Assay for Lipid Storage Modulators in Drosophila S3 Cells; settings: BODIPY lipid droplet fluorescence, 18-24 h, cells fed with added oleic acid; cell number change: measured here: cell count max response; series mostly up to 46.1 µM;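 on cell number change: cells counted by Cell Tracker Red CMTPX staining in the red channel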
Outline: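 Drosophila S3 cells got compounds at several concentrations plus oleic acid (400 uM solution). Laser-scanning cytometry with 488 nm excitation read lipid droplets at 500-530 nm and cells at 575-640 nm. Percent activity was relative to 20 uM Triacsin C.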
Potency means the concentration at half of the fitted maximal effect.

Structure (SMILES)	Potency	cell number change [%]
O=C(OCc1ccc(Cl)cc1)c1cnccn1	7.31 µM (active)	23.8
CCOc1ccc(NC(N)=O)cc1	inactive	1.62
COc1ccc(N2CCN(C(=O)CCCn3c(=O)c4cccn4c4cccnc43)CC2)cc1	inactive	22.2
O=C(CN1C(=O)NC(Cc2ccccc2)C1=O)Nc1ccc(OC(F)(F)F)cc1 (stereo unspecified)	23.1 µM (active)	-11.8
O=C(Nc1ccccc1)Nc1n[nH]c2nnc(-c3ccccc3)c(-c3ccccc3)c12	inactive	9.52
Oc1ccc(-c2csc(-c3cccnc3)n2)cc1O	inactive	-16.9
O=C(NC1CCCCC1)c1cc(-c2ccc(F)cc2)on1	23.1 µM (active)	15.8
CCn1c(SC)nnc1-c1sc2cc(Cl)ccc2c1Cl	inactive	-4.88
COc1cc2c(cc1OC)CN(c1ccc3ccccc3n1)CC2	14.6 µM (active)	-10.9
CN(Cc1cccc(F)c1)C(=O)c1cc(S(=O)(=O)N2CCOCC2)ccc1N1CCCC1	inactive	-6.74
Cc1ccc(S(=O)(=O)CNC(=O)c2ccccc2)cc1	inactive	10
COc1ccc(-c2cc(C(=O)Nc3nc4ccccc4s3)c3ccccc3n2)cc1OC	inactive	2.3
O=S(=O)(Nc1ccc(-c2nc3ccccc3o2)cc1)c1ccccc1	inactive	-16.6
COc1ccc(C(CCN(Cc2ccc(OC)c(OC)c2)C(C)=O)C(C)C)cc1 (stereo unspecified)	0.82 µM (active)	-13.5
O=C(O)CCCC(=O)N1CCOCCOCCOCCOCC1	inactive	22.2
CC(C)Cn1c(=O)c2sccc2n2c(CCCC(=O)NC3CCN(Cc4ccccc4)CC3)nnc12	inactive	6.76
Cn1c(C(=O)NCc2ccccc2)cc2oc3ccccc3c21	inactive	12.4
CC(C)(C)C1CCC(=O)N(CCSc2ccccc2)CC1 (stereo unspecified)	6.51 µM (active)	-4.53
O=C(O)c1ccc(NC2=C(N3CCOCC3)C(=O)c3ccccc3C2=O)cc1	inactive	-2.96
CCOC(=O)COc1ccc(S(=O)(=O)Nc2ccc(C)cc2)cc1	inactive	11.3
CCCn1c(=N)n(CC(=O)OCC)c2ccccc21	inactive	13.2
COc1ccc(S(=O)(=O)NNC(=O)C2COc3ccccc3O2)cc1[N+](=O)[O-] (stereo unspecified)	inactive	4.36
O=C(CCc1ccccc1)NC(NC(=S)Nc1ccc(Br)cc1)C(Cl)(Cl)Cl (stereo unspecified)	inactive	-27.3
CCN(CC)C(=O)CC(c1ccc(F)cc1)c1ccco1 (stereo unspecified)	inactive	-17.4

Structure (SMILES)	Potency	cell number change [%]
O=C(Cc1ccc(S(=O)(=O)N2CCOCC2)s1)Nc1ccc2c(c1)CCC2	inactive	-23.1
CC(=O)N1CC(C)Sc2ccc(S(=O)(=O)NCc3ccc(Cl)cc3)cc21 (stereo unspecified)	inactive	17.6
C/C(=N\NC(=O)c1nn(C)c(C)c1Br)c1ccc(NC(=O)C2CCCC2)cc1	inactive	-25.5
COc1ccccc1NC(=O)Nc1cccc(NC(C)=O)c1	inactive	-3.02
COc1ccc(-n2nc(C(=O)NCC(=O)N(C)Cc3ccccc3)c3ccccc3c2=O)c(OC)c1	inactive	9.58
CCCCn1c(=O)nc2n(-c3ccc(Cl)cc3)c3ccccc3cc-2c1=O	inactive	
CCc1ccc(NC(=O)CSc2nc3ccccc3nc2N2CCCCC2)cc1	13 µM (active)	25.4
CCCCNC(=O)/C(C#N)=C/c1ccc(C(=O)OC)cc1	inactive	-26.3
Cc1ccc(Nc2nc(-c3ccncc3)nc3ccccc23)cc1	inactive	-7.93
CCN(c1ccc(NC(=O)COC(=O)c2ccc(C)c(S(=O)(=O)N3CCOCC3)c2)cc1)C(C)C	23.1 µM (active)	-6.95
COc1ccc(CCNC(=O)CN(Cc2ccc(Cl)cc2)S(C)(=O)=O)cc1OC	inactive	5.74
C=CCC1(N(C(C)=O)c2ccccc2C)CCCCC1	inactive	-21.1
COCc1cc(C)nc(SCC(=O)Nc2ccc3c(c2)OCCO3)c1C#N	inactive	16.8
COC(=O)c1cn(NC(=O)/C=C/c2ccc(OC)c(OC)c2)c(=O)c2ccccc12	inactive	-14.9
COc1ccc(C(=O)Nc2ccc(C(F)(F)F)n(C)c2=O)cc1	inactive	6.54
CC(C)CCn1c(=O)c2sccc2n2c(CCCC(=O)N3CCC(N4CCCCC4)CC3)nnc12	inactive	
Cc1ccc2c(CN3CC(C)CC(C)C3)cc(=O)oc2c1 (stereo unspecified)	1.16 µM (active)	4.5
Cc1cccc2c(C(=O)O)c3c(nc12)CCCCC3	18.4 µM (active)	-17
O=C(N/N=C/c1ccco1)c1cc(-c2cccc3ccccc23)n[nH]1	inactive	-16.1
O=C(O)CCC(=O)Nc1ccc(N=Nc2ccccc2)cc1	inactive	-12.6
CC1CCC(N2CCN(c3ccc([N+](=O)[O-])cc3)CC2)CC1 (stereo unspecified)	inactive	-15.6
Cc1cccc(C(=O)N/N=C/c2ccncc2)c1	inactive	-0.828
O=C(Nc1ccc(N2CCOCC2)cc1)c1cccnc1	inactive	3.28
COc1ccc(CCC(=O)OCC(=O)Nc2ccccc2)cc1	inactive	3.15

Structure (SMILES)	Potency	cell number change [%]
O=C(CN(C(=O)CCC(=O)Nc1ccccn1)c1ccc2c(c1)OCCO2)NCCc1ccccc1	inactive	-14.1
CC(=O)N(C)c1ccc(NC(=O)c2ccco2)cc1	inactive	-3.91
COc1ccc(-n2c(O)c(/C=N/NS(=O)(=O)c3cccc([N+](=O)[O-])c3)c3ccccc3c2=O)cc1OC	16.4 µM (active)	-20.8
CC1=CC(C)(C)NC(=S)N1C(C)c1ccccc1 (stereo unspecified)	inactive	20.7
CN(c1ccccc1)c1ccc(/C=C(\C#N)c2nnc3n2CCCCC3)cc1[N+](=O)[O-]	inactive	0.8
O=C(NNC(=O)c1ccccc1F)c1ccc(Cl)c(S(=O)(=O)N2CCOCC2)c1	inactive	4.79
COc1ccc(Cc2c(Cl)ncnc2Cl)cc1	18.4 µM (active)	-13.7
c1ccc(-c2cncnc2)cc1	inactive	-19.5
Cc1ccc(S(=O)(=O)N(C)C)cc1NC(=O)COC(=O)c1sc2cc(Cl)ccc2c1Cl	1.46 µM (active)	-27.1
Cc1cc(C)c2nc(N(CCCN(C)C)C(=O)C3=COCCO3)sc2c1	inactive	-20
O=C(Nc1ccccn1)c1cc2ccccc2o1	inactive	-2.14
O=C(CCCN1C(=O)/C(=C\c2cccs2)SC1=S)Nc1cc([N+](=O)[O-])ccc1O	inactive	
COCCN1CN=C(Nc2nc(C)c3ccc(C)cc3n2)NC1	inactive	3.94
CC1(c2ccccc2Cl)NC(=O)N(CC(=O)NCCC2=CCCCC2)C1=O (stereo unspecified)	inactive	
CCOC(=O)N1CCN(C(=O)C2CCN(S(=O)(=O)c3cc(Cl)ccc3Cl)CC2)CC1	inactive	-24.4
Cc1cc(C)c(C)c(OCCN2CCOCC2)c1	inactive	-23.8
O=C(Nc1ccc(C(=O)N2CCOCC2)cc1)Nc1cccc(Cl)c1	inactive	5.64
CCn1c(SCC(=O)Nc2nccs2)nnc1-c1ccc(C)cc1	inactive	-13.5
Cc1ccc(-c2nc(C#N)c(NCCN3CCCCC3)o2)cc1	inactive	1.25
O=c1c2cnn(-c3ccccc3)c2ncn1Cc1ccccn1	inactive	26.2
CN(C(=O)CCCN1CCCC1=O)C1CCCN(Cc2ccccc2F)C1 (stereo unspecified)	inactive	6.08
O=C(/C=C/c1cccc([N+](=O)[O-])c1)c1cccs1	23.1 µM (active)	-11.1
O=C(NCc1ccco1)/C(=C/c1cccc(C(F)(F)F)c1)c1nc2ccccc2[nH]1	inactive	-4.5
Cc1cc(OCC(O)CNC(C)(C)C)ccc1Cl (stereo unspecified)	inactive	3.23

Structure (SMILES)	Potency	cell number change [%]
CCc1noc(C)c1C(=O)OCC(=O)c1ccccc1OC	inactive	-12.4
CC(C)(C)OC(=O)N1CCN(c2ccc(NC(=O)c3ccco3)cc2)CC1	3.26 µM (active)	4.03
O=C(CN1C(=O)NC2(CCCC2)C1=O)OCCOc1ccc(Cl)cc1Cl	inactive	
O=C(N/N=C/c1ccsc1)c1ccc2c(c1)OCO2	inactive	17
Cc1nc(C)c(C(=O)OCC(=O)Nc2cccc(C)c2C)s1	16.4 µM (active)	-21.3
O=C(CCc1c[nH]c2ccccc12)OCc1cccc([N+](=O)[O-])c1	5.8 µM (active)	0.451
Cc1ccc(NC(=O)Cc2nn(C)c(=O)c3ccccc23)cc1F	inactive	
Cn1c(SCc2cc(=O)[nH]c(C(C)(C)C)n2)nnc1C(F)(F)F	inactive	-1.02
CC(=O)c1ccc(OCCCC(=O)Nc2cccc(S(=O)(=O)N3CCCCC3)c2)cc1	inactive	-10.4
Cc1ccc(N2C(=O)C(Cl)=C(N3CCOCC3)C2=O)c(C)c1	inactive	-6.56
Cc1oc(-c2ccccc2F)nc1CN1CCC(C(=O)NCc2cccnc2)CC1	inactive	15.7
Cc1ccccc1N1C(=O)C(Cl)=C(N2CCCCCC2)C1=O	inactive	-0.204
CCOCCCNC(=O)C1CCCN1C(=O)Nc1ccccc1[N+](=O)[O-] (stereo unspecified)	inactive	3.63
O=[N+]([O-])c1ccccc1N/N=C/c1ccccc1	inactive	-10.2
CCOC(=O)Cn1c(=N)n(Cc2ccccc2F)c2ccccc21	18.4 µM (active)	-1.47
COc1ccc(NS(=O)(=O)c2cccc(C(=O)NCC3(N4CCOCC4)CCCCC3)c2)cc1	inactive	1.17
O=C1Nc2ncccc2OC1CCO (stereo unspecified)	25.9 µM (active)	-19.3
Cc1cccc(NC(=O)c2ccc([N+](=O)[O-])o2)c1C	inactive	8.85
CCCCN(C(=O)c1ccccc1OCc1ccc(F)cc1)c1c(N)n(CCC)c(=O)[nH]c1=O	inactive	-14.3
Cc1cc(C)cc(OCCCCn2cncn2)c1	inactive	7.77
CC12CN3CC(C)(CN(C1)C3c1ccc(Cl)cc1)C2 (stereo unspecified)	inactive	-7.54
COc1ccc(C(=O)NCCOc2cccc(OC)c2)cc1	inactive	26.7
CC(=O)N/C(=C\c1ccccc1)C(=O)OCC(=O)N(C)C1CCCCC1	inactive	11.6
CCCCN1C2CCCC1CC(NC(=O)c1cccc(Cl)c1)C2 (stereo unspecified)	inactive	-7.62
